PubChem BioAssay (EPA / NIEHS)
“And” between values parts separate entries of the source, which are not always exact repeats. Identical values can stand only once. Inconclusive results are not listed. A structure can be active in one record and inactive in another. The source made the active and inactive calls. The calls were made as follows: active = hit-call score of the fitted dose curve at least 0.9, where 1 is the maximum; inconclusive = response in the unintended direction; inactive = score below 0.9.

Experiments:
[1] = target: Oxysterols receptor LXR-alpha (Homo sapiens) (UniProt Q13133); assay: ATG_LXRa_TRANS: Attagene TRANS-FACTORIAL HepG2 Assay for human Liver X Receptor alpha (LXRa) (AID 2282980); settings: HepG2 Attagene TRANS reporter, LXRa transactivation
Outline: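 Read-out: reporter transcript levels by RT-PCR plus capillary electrophoresis, fluorescence intensity. Transiently transfected HepG2, exogenous NR-GAL4 chimera, GAL4-UAS reporters; 24 h compound exposure. Activity = increase over DMSO negative control.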

[2] = target: Oxysterols receptor LXR-beta (Homo sapiens) (UniProt P55055); assay: ATG_LXRb_TRANS: Attagene TRANS-FACTORIAL HepG2 Assay for human Liver X Receptor beta (LXRb) (AID 2282981); settings: HepG2 Attagene TRANS GAL4-LXRb reporter, mRNA
Outline: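 Liver-derived HepG2 cells transfected with Gal4-responsive reporters were dosed for 24 h. Activation was scored as rise in reporter mRNA, by RT-PCR and capillary electrophoresis, above DMSO baseline.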

[3] = ATG_M_06_TRANS: Attagene TRANS-FACTORIAL HepG2 Assay for M06 Transcription Factor (Internal Marker) (AID 2282983); settings: HepG2 Attagene TRANS M06 internal marker reporter
Outline: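 Read-out: fluorescent reporter cDNA fragments resolved by capillary electrophoresis after RT-PCR and HpaI cut. Source cells were HepG2 carrying transfected multi-reporter GAL4 constructs, dosed 24 h. Increase over DMSO control analysed.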

[4] = target: Bile acid receptor (Homo sapiens) (UniProt Q96RI1); assay: ATG_FXR_TRANS: Attagene TRANS-FACTORIAL HepG2 Assay for Farnesoid X Receptor (FXR) (AID 2282979); settings: HepG2 Attagene TRANS FXR-GAL4 reporter transcription;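 also: hits raise reporter mRNA above DMSO so AC50 marks FXR activation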
Outline: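 Read-out: fluorescent reporter transcripts quantified by capillary electrophoresis after RT-PCR of total RNA. Source cells were HepG2 transiently carrying chimeric NR-GAL4 plus GAL4-UAS reporter units, dosed 24 h. Activity fitted upward relative to DMSO baseline.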

[5] = ATG_M_32_TRANS: Attagene TRANS-FACTORIAL HepG2 Assay for M32 Transcription Factor (Internal Marker) (AID 2282984); settings: HepG2 Attagene TRANS M32 internal marker reporter;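 also: transcript level of a background control reporter unit measured by RT-PCR and capillary electrophoresis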
Outline: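 Fluorescence-detected mRNA induction, HepG2 liver cells, 24 h after dosing. Multiple GAL4-UAS reporter units introduced by transient transfection; background-control endpoint analysed for gain of signal against DMSO.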

[6] = target: Hepatocyte nuclear factor 4-alpha (Homo sapiens) (UniProt P41235); assay: ATG_HNF4a_TRANS: Attagene TRANS-FACTORIAL HepG2 Assay for human Hepatocyte Nuclear Factor 4 alpha (HNF4a) (AID 2282982); settings: HepG2 HNF4a transactivation reporter, mRNA readout
Outline: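 Using HepG2 liver cells transfected with GAL4-UAS reporter units, chemical-induced mRNA increases were assessed after 24 hours. Fluorescent RT-PCR fragments were separated by capillary electrophoresis and compared with DMSO negative controls.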

[7] = target: Nuclear receptor subfamily 4 group A member 2 (Homo sapiens) (UniProt P43354); assay: ATG_NURR1_TRANS: Attagene TRANS-FACTORIAL HepG2 Assay for human Nuclear Receptor Related Protein 1 (NURR1) (AID 2282985); settings: HepG2 Attagene TRANS reporter, mRNA readout
Outline: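 Chimeric NR-Gal4 proteins were expressed in human HepG2 cells bearing GAL4-UAS reporter units, and induced reporter mRNA was quantified 24 h post-dosing by RT-PCR and capillary electrophoresis.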

[8] = target: Estrogen-related receptor gamma (Homo sapiens) (UniProt P62508); assay: ATG_ERRg_TRANS: Attagene TRANS-FACTORIAL HepG2 Assay for human Estrogen-Related Receptor gamma (ERRg) (AID 2282977); settings: HepG2 Attagene TRANS reporter, ERRg transactivation;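 also: hits increase reporter signal over DMSO so potencies reflect activators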
Outline: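 Readout: fluorescent reporter-mRNA fragments resolved by capillary electrophoresis after RT-PCR and HpaI cut. Cells: transiently transfected HepG2 carrying GAL4-UAS reporters driven by exogenous NR-Gal4 chimeras, dosed 24 h. Activity fitted upward relative to DMSO baseline.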

[9] = target: Glucocorticoid receptor (Homo sapiens) (UniProt P04150); assay: ATG_GR_TRANS: Attagene TRANS-FACTORIAL HepG2 Assay for human Glucocorticoid Receptor (GR) (AID 2282978); settings: HepG2 Attagene TRANS GR reporter, mRNA transcription;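 also: activators score as hits since higher reporter transcript over DMSO is fitted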
Outline: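 Reporter transcript levels, detected by fluorescence after RT-PCR and capillary electrophoresis, served as the endpoint. HepG2 cells bearing transfected GAL4-UAS reporters responsive to NR-GAL4 chimeras were incubated with compound 24 h; DMSO defined baseline.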

Measured: AC50

Chain of Glucocorticoid receptor (Homo sapiens) (P04150 whole entry, looked up, the tested form may be a part): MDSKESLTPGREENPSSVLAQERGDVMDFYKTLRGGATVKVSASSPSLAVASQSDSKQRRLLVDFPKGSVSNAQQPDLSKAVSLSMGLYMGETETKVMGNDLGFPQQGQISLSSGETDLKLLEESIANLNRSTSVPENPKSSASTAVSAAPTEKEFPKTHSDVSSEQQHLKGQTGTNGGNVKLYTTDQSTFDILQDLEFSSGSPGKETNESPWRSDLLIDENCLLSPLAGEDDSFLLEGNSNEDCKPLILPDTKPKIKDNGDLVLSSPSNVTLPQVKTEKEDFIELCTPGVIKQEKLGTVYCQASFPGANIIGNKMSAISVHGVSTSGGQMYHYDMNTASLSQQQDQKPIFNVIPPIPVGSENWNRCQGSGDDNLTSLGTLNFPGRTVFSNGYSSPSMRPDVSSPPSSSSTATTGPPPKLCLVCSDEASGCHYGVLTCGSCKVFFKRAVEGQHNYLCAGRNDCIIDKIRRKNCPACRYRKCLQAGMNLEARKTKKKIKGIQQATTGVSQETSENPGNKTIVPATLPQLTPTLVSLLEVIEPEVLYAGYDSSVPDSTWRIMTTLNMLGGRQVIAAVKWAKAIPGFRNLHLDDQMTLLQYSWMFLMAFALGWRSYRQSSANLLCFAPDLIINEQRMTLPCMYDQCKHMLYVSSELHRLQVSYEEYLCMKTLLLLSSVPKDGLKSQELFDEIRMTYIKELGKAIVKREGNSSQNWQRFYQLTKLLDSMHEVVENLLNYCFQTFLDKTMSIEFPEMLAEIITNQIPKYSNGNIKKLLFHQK
Chain of Nuclear receptor subfamily 4 group A member 2 (Homo sapiens) (P43354 whole entry, looked up, the tested form may be a part): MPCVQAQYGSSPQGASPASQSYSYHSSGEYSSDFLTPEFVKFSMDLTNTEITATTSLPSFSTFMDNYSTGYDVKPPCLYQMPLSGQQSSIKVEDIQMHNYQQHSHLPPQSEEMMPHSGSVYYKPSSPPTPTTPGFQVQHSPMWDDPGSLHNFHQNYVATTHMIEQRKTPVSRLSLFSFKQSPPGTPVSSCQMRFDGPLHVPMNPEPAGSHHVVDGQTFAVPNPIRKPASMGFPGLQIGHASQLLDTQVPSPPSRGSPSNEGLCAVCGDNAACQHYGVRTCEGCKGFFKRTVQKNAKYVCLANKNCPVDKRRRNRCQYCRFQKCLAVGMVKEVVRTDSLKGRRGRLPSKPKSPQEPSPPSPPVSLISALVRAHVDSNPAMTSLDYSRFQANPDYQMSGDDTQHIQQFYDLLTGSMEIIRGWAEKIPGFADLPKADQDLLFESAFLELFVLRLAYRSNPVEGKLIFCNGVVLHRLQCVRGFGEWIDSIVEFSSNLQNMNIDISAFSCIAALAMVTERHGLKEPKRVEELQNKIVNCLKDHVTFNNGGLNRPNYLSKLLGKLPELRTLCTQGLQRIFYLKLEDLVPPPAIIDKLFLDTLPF
Chain of Estrogen-related receptor gamma (Homo sapiens) (P62508 whole entry, looked up, the tested form may be a part): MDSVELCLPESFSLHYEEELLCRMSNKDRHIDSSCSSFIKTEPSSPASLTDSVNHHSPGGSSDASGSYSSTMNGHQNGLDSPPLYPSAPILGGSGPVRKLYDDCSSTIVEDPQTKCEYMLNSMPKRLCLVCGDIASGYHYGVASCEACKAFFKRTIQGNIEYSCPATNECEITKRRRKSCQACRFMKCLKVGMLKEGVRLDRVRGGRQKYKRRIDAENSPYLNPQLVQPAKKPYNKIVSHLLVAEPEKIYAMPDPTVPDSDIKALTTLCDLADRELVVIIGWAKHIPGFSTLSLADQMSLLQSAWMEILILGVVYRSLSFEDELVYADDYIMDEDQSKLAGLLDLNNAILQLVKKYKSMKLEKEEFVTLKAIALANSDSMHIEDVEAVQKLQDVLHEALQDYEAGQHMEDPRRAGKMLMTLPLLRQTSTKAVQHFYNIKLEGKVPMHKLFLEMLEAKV
Chain of Bile acid receptor (Homo sapiens) (Q96RI1 whole entry, looked up, the tested form may be a part): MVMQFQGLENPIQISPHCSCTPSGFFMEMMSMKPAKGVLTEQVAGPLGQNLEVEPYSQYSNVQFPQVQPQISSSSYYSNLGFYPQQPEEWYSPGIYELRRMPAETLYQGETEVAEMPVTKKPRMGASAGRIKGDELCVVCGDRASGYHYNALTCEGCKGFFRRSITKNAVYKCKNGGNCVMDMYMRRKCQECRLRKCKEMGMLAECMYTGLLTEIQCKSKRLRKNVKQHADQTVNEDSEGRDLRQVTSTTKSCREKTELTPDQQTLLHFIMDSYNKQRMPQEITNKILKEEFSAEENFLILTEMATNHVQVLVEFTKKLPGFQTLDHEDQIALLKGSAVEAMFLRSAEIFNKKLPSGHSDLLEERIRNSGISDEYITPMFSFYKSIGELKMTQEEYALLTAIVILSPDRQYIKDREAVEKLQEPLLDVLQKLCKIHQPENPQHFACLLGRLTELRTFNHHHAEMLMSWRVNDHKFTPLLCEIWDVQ
Chain of Oxysterols receptor LXR-alpha (Homo sapiens) (Q13133 whole entry, looked up, the tested form may be a part): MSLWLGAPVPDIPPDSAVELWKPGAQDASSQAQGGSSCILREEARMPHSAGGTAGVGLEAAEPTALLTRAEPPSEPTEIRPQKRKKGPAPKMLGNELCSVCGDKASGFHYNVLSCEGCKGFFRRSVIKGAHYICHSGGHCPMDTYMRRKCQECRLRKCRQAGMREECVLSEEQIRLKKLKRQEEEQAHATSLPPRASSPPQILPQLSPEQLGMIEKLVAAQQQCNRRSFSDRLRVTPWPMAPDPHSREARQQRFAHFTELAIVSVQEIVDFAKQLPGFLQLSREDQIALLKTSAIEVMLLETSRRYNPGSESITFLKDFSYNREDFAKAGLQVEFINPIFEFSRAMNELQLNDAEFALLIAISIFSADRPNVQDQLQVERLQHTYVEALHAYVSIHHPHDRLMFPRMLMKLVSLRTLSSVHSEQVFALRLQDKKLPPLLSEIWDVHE
Chain of Oxysterols receptor LXR-beta (Homo sapiens) (P55055 whole entry, looked up, the tested form may be a part): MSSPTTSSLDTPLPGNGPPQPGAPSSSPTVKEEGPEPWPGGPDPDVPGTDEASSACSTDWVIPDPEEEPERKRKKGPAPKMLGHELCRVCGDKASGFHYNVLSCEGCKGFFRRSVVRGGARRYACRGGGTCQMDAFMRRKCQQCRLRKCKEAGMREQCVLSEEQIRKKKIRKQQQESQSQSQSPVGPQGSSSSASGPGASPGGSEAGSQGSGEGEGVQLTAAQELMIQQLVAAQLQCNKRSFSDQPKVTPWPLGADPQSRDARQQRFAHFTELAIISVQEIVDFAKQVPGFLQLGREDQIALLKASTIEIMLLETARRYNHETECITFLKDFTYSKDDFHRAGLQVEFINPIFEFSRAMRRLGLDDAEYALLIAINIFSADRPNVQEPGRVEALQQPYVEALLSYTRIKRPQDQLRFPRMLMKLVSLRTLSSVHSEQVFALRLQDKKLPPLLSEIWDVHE
Chain of Hepatocyte nuclear factor 4-alpha (Homo sapiens) (P41235 whole entry, looked up, the tested form may be a part): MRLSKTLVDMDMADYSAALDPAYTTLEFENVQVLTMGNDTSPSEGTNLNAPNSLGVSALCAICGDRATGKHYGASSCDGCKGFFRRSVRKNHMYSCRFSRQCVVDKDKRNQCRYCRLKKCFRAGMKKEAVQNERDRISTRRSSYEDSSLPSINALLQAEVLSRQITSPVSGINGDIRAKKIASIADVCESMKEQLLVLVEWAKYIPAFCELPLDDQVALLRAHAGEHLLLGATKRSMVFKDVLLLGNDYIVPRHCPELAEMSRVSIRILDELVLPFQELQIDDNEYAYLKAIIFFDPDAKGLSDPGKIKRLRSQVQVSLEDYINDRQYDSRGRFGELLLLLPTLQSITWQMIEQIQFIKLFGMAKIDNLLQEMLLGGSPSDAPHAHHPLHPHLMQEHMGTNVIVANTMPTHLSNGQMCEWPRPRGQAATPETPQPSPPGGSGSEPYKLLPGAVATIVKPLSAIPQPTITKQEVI

CN(C)c1nc(=O)n(C2CCCCC2)c(=O)n1C
inactive: [1] | [2] | [3]

C1CC2OC2CC1C1CO1 (stereo unspecified)
inactive: [4] | [5]

CCCCCCCCCC[N+](C)(C)CCCCCCCCCC
inactive: [4] | [2] | [6] | [3] | [5] | [7]

CCOCCOC(C)=O
inactive: [3] | [7]

OCC(O)CO
inactive: [8] | [9] | [4] | [2] | [5] | [7]

COS(=O)(=O)OC
inactive: [1] | [2] | [3] | [5] | [7]

Cc1cccc([N+](=O)[O-])c1
inactive: [3]

CC(C)(O)C(=O)Nc1ccc([N+](=O)[O-])c(C(F)(F)F)c1
inactive: [8] | [1] | [2] | [6] | [3] | [5] | [7]

CCNc1nc(NC(C)C)nc(SC)n1
inactive: [1] | [2] | [6] | [3] | [5]

ClC(Cl)=C(c1ccc(Cl)cc1)c1ccc(Cl)cc1
inactive: [8] | [9] | [4] | [1] | [2] | [3] | [5] | [7]

CCC(C)(CC)c1cc(NC(=O)c2c(OC)cccc2OC)on1
inactive: [8] | [6] | [5] | [7]

Cc1ccccc1CO[C@@H]1C[C@@]2(C(C)C)CC[C@]1(C)O2
active: [1] 32 µM
inactive: [2] | [3] | [5] | [7]

CCSC(=O)N(CC)C1CCCCC1
inactive: [2]

O=C(O)C(F)(F)C(F)(F)C(F)(F)C(F)(F)C(F)(F)C(F)(F)C(F)(F)C(F)(F)F
active: [4] 151 µM and 219 µM | [7] 38.9 µM and 39.4 µM
inactive: [9] | [4] | [1] | [2] | [6] | [3] | [5]

Cc1cc(O)ccc1Cl
inactive: [8] | [9] | [4] | [6] | [3]
active: [1] 24.3 µM

COc1ccc(O)c(C(C)(C)C)c1
inactive: [9] | [4] | [3] | [5]

CCC(C)(c1ccc(O)cc1)c1ccc(O)cc1
inactive: [8] | [4] | [1] | [2] | [6] | [3] | [5] | [7]

ClC1=C(Cl)[C@]2(Cl)[C@@H]3[C@@H]4C[C@@H]([C@H]5O[C@@H]45)[C@@H]3[C@@]1(Cl)C2(Cl)Cl
inactive: [9] | [3] | [5]

CCOP(=S)(OCC)SCSC(C)(C)C
inactive: [6] | [3] | [5] | [7]
active: [1] 12 µM and 12.9 µM | [2] 20.2 µM and 27.7 µM
